Source: PubChem BioAssay
Some of the results follow. A number with no mark means an inactive call. The source made the active and inactive calls.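 How the source made its calls, unless noted: active means activation above the solvent-only control well mean plus 3 SD, set per plate batch (cut at about 110% in these data); inactive means the rest.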

Columns and labels:
[1] = STAT1 signaling activators, confirmation, cell-based, HTS, luciferase reporter (AID 1262;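 active means activation above a set limit carried over from the earlier primary STAT1 screen, cut at about 140% in these data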;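 further: simple ratio to median IFN-gamma plus DMSO wells so 0% means no light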); details: NIH 3T3 STAT1-luciferase reporter, IFN-gamma potentiation, luminescence; at 5.7 µM; hits give high values; 100% = IFN-gamma EC80 alone, no compound
[2] = NF-kB reporter activators, TNF-alpha stimulated, counter-screen for STAT1 activator project, cell-based, HEK293T, luciferase luminescence (AID 1306;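 active means activation above the mean of solvent-only control wells plus 3 SD, set per campaign, cut at about 130% in these data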;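 further: TNF-alpha given at a submaximal dose yielding about 80% of full reporter signal; values are well signal over median control so 100% means no change and 0% no light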); details: at 5.7 µM, hits give high values, 100% = TNF-alpha with vehicle only
[3] = biological target: Signal transducer and activator of transcription 3 (Homo sapiens) (UniProt P40763); assay: STAT3 reporter activation by STAT1 hits, confirmation, counter-screen for STAT1 activator project, U3A cells, luciferase, luminescence (AID 1316); details: IL-6, luminescence, at 5.7 µM, hits give high values, 100 = IL-6 alone, no compound effect, cells lack STAT1;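 further: 0% = no luminescence and 100% = median IL-6 plus DMSO wells; higher means more STAT3 reporter activation so hits are non-selective activators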
[4] = system: DAF-12 nuclear receptor (Heterodera glycines), GAL4-LBD fusion; assay: H. glycines DAF-12 receptor agonists, confirmation, cell-based, luminescence, HEK293, GAL4-LBD fusion (AID 743050;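 active means mean activation over triplicate wells above the hit cutoff derived from the earlier primary screen, cut at about 11% in these data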;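 further: 0% = DMSO low control and 100% = 2 mM sodium butyrate high control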); details: HEK293 GAL4-hgDAF12 luciferase reporter, agonist mode; at 6.8 µM; hits give high values; percent of butyrate response
[5] = biological target: Oxysterols receptor LXR-beta (Homo sapiens) (UniProt P55055); assay: LXR agonists, Gal4 luciferase reporter, confirmation, counter-screen for hgDAF-12 agonist project, cell-based, luminescence, HEK293, H. glycines campaign (AID 743051;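 active means mean activation of the triplicate above a set limit carried over from the primary screen, none filed active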); details: 24 h, at 6.8 µM, hits give high values
Chain of Oxysterols receptor LXR-beta (Homo sapiens) (P55055 whole entry, looked up, the tested form may be a part): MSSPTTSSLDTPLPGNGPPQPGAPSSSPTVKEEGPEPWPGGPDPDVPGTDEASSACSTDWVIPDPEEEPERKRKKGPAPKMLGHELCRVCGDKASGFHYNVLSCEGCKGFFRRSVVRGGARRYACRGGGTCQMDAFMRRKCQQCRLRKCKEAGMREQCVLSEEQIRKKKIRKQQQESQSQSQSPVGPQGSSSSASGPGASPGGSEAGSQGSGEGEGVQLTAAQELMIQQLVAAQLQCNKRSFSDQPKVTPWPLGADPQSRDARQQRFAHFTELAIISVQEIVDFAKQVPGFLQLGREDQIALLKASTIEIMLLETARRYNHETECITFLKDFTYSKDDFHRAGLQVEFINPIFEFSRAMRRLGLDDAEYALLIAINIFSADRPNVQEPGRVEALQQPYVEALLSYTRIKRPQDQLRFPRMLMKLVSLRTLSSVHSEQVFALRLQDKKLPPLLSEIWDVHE

[6] = KLF5 expression inhibitors, confirmation, DLD-1 cells, luminescence (AID 1834;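 active means inhibition above a set limit taken from the earlier primary screen, cut at about 63% in these data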;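 further: 0% = DMSO wells and 100% = LY294002 at 200 µM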); details: DLD-1 KLF5 promoter firefly luciferase reporter, at 4 µM, hits give high values
[7] = cytotoxicity in rat IEC-6 cells, cytotoxicity control for KLF5 inhibitor project, cell-based, luminescence, triplicate (AID 1905; in the data active means inhibition above about 23%;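 further: cells exposed to compounds for 48 hours before viability read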); details: IEC-6 rat intestinal cells, viability luminescence; at 4 µM; hits give high values
[8] = biological target: Oxysterols receptor LXR-beta (Homo sapiens) (UniProt P55055); assay: LXR agonists, Gal4 luciferase reporter, confirmation, counter-screen for hcDAF-12 agonist project, cell-based, luminescence, HEK293, H. contortus campaign (AID 743027;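 active means mean percent activation of the reporter above a cutoff set as the average over tested compounds plus their standard deviation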); details: HEK293 Gal4-LXR tk-luc reporter, 24 h, at 6.8 µM, hits give high values, normalized: DMSO 0%, positive control 100%
[9] = system: Nuclear hormone receptor DAF-12 (Haemonchus contortus); assay: H. contortus DAF-12 receptor agonists, confirmation, cell-based, luminescence, HEK293, lit1-tk-luc, triplicate (AID 743032;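 active means mean activation across triplicate tests above the threshold derived from the earlier primary screen, cut at about 5.5% in these data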;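 further: 0% = DMSO only wells and 100% = 3 µM Δ7-dafachronic acid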); details: HEK293 hcDAF-12 lit1-tk-luc reporter, at 6.8 µM, hits give high values, % of Δ7-dafachronic acid response
[10] = biological target: Insulin-degrading enzyme (Homo sapiens) (UniProt P14735); assay: human IDE inhibitors in live cells, confirmation, fluorescence polarization, HEK cells, FAbetaB substrate (AID 435028;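 active means mean inhibition across triplicate wells above the cutoff set by the earlier primary insulin-degrading enzyme screen, cut at about 16% in these data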;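 further: 0% = DMSO wells and 100% = 60 µM reference IDE inhibitor Ii1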); details: FAbetaB cleavage, at 5.59 µM, hits give high values
Chain of Insulin-degrading enzyme (Homo sapiens) (P14735 whole entry, looked up): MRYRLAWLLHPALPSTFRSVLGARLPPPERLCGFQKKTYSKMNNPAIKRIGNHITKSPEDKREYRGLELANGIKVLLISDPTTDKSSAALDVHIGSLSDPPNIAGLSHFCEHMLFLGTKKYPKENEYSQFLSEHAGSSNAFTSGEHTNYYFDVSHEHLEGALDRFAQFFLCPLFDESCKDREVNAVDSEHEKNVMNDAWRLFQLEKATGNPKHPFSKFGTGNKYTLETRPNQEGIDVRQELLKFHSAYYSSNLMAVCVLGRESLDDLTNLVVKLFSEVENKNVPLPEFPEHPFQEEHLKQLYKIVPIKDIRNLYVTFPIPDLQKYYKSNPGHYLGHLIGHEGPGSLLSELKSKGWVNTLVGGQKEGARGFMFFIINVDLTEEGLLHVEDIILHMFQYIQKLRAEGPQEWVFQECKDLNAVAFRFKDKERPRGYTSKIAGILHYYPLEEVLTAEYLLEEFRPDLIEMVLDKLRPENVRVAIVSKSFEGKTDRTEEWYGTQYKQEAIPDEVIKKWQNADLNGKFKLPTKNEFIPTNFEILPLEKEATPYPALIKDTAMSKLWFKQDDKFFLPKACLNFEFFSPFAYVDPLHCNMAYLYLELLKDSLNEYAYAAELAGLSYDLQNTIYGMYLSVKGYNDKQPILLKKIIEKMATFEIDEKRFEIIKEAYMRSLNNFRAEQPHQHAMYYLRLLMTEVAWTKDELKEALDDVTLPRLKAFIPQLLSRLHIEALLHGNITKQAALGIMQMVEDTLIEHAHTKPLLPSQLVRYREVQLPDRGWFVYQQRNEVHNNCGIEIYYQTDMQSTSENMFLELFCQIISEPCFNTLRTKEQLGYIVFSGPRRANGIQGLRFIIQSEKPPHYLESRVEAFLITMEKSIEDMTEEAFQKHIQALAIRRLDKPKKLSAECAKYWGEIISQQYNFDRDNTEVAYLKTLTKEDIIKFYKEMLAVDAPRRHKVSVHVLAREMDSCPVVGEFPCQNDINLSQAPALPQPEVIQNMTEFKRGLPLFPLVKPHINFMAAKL

[11] = cytotoxicity in HEK cells, cytotoxicity control for IDE inhibitor project, cell-based, luminescence (AID 449730; in the data active means inhibition above about 22%;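 further: 0% = vehicle wells and 100% = reference cytotoxic drug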); details: HEK293 cytotoxicity, ATP luminescence; at 5.59 µM; hits give high values

Question: Which results are given for `COc1ccc2oc(-c3cccc(NC(=O)CSc4ccc(Cl)cc4)c3)nc2c1`?
Answer: activation (% of control) [1]: 216% (active); activation (% of control) [2]: 140% (active); activation (% of control) [3]: 100%

Question: What does the source list for `O=C(Nc1ccc(-c2nnc(-c3ccccc3)o2)cc1)C1CCCO1` (centres undefined)?
Answer: activation (% of control) [1]: 207% (active); activation (% of control) [2]: 122%; activation (% of control) [3]: 123% (active); activation [4]: 15.9% (active); activation [5]: 0.9%

Question: What does the source list for `CC(=O)c1sc(NC(=O)c2ccc(C)cc2)nc1C`?
Answer: activation (% of control) [1]: 185% (active); activation (% of control) [2]: 123%; activation (% of control) [3]: 94.7%

Question: Which activation (% of control) [1] does the source give for `Cc1cccc(-c2noc(-c3ccc(F)cc3)n2)c1` here?
Answer: The activation (% of control) was 222% (active).

Question: And the activation (% of control) [2]?
Answer: Its activation (% of control) is 133%.

Question: What about the activation (% of control) [3] of the same compound?
Answer: Its activation (% of control) is 119% (active).

Question: For `COc1ccc(/C=N/Nc2nc3ccccc3o2)cc1OC`, which activation (% of control) [1] is on record?
Answer: The activation (% of control) was 208% (active).

Question: And the activation (% of control) [2]?
Answer: Its activation (% of control) is 133%.

Question: And the activation (% of control) [3]?
Answer: The activation (% of control) was 108%.

Question: For `COc1ccc(CS(=O)/C(Cl)=C(/Cl)C(=O)Nc2ccc(OC)nc2)cc1` (centres undefined), which activation (% of control) [1] is on record?
Answer: Its activation (% of control) is 335% (active).

Question: What about the activation (% of control) [2] of the same compound?
Answer: The activation (% of control) was 67.4%.

Question: And the activation (% of control) [3]?
Answer: The activation (% of control) was 105%.

Question: What about the inhibition [6] of the same compound?
Answer: The inhibition was 97% (active).

Question: What about the inhibition [7] of the same compound?
Answer: Its inhibition is 63.7% (active).

Question: For `Cc1cccc(-n2c(O)c(C=Nc3ccccc3N)c(=O)[nH]c2=O)c1`, which activation (% of control) [1] is on record?
Answer: Its activation (% of control) is 127%.

Question: What about the activation (% of control) [2] of the same compound?
Answer: The activation (% of control) was 118%.

Question: And the activation (% of control) [3]?
Answer: Its activation (% of control) is 103%.

Question: What about the activation [4] of the same compound?
Answer: Its activation is 8.36%.

Question: What about the activation [5] of the same compound?
Answer: The activation was 0.33%.

Question: With `OCCCN1c2ccccc2Nc2nnc(-c3ccccc3)cc21` as the compound, how does the activation (% of control) [1] read?
Answer: The activation (% of control) was 177% (active).

Question: What about the activation (% of control) [2] of the same compound?
Answer: Its activation (% of control) is 132%.

Question: What about the activation (% of control) [3] of the same compound?
Answer: The activation (% of control) was 102%.

Question: Which results are given for `Cc1cccc(NC(=O)Nc2ccc3c(c2)OCO3)n1`?
Answer: activation (% of control) [1]: 192% (active); activation (% of control) [2]: 133% (active); activation (% of control) [3]: 121% (active); activation [8]: 0.92%; activation [9]: 4.11%; activation [4]: 18.4% (active); activation [5]: 0.79%

Question: What does the source list for `Cc1ccc(NC(=O)Nc2ccc3oc(C)nc3c2)cc1`?
Answer: activation (% of control) [1]: 200% (active); activation (% of control) [2]: 128%; activation (% of control) [3]: 102%

Question: Which activation (% of control) [1] does the source give for `c1ccc(Nc2nc(-c3ccncc3)cs2)nc1` here?
Answer: Its activation (% of control) is 243% (active).

Question: And the activation (% of control) [2]?
Answer: Its activation (% of control) is 126%.

Question: And the activation (% of control) [3]?
Answer: The activation (% of control) was 126% (active).

Question: What about the activation [8] of the same compound?
Answer: The activation was 1.73%.

Question: And the activation [9]?
Answer: The activation was 8.34% (active).

Question: What about the activation [4] of the same compound?
Answer: Its activation is 16.8% (active).

Question: And the activation [5]?
Answer: Its activation is 0.86%.

Question: What does the source list for `CN1C(=O)/C(=C/C=C2\SCCN2C)OC1=S`?
Answer: activation (% of control) [1]: 175% (active); activation (% of control) [2]: 132%; activation (% of control) [3]: 118% (active); inhibition [10]: 86.5% (active); inhibition [11]: 9.01%

Question: Which results are given for `Cc1cc(Cl)ccc1OCc1nc(-c2ccncc2)no1`?
Answer: activation (% of control) [1]: 165% (active); activation (% of control) [2]: 138% (active); activation (% of control) [3]: 106%; activation [4]: 15.6% (active); activation [5]: 0.57%

Question: Which activation (% of control) [1] does the source give for `Cc1ccc(NC(=O)c2csc3c2CCCC3)cc1` here?
Answer: Its activation (% of control) is 202% (active).

Question: And the activation (% of control) [2]?
Answer: The activation (% of control) was 140% (active).

Question: And the activation (% of control) [3]?
Answer: The activation (% of control) was 111% (active).

Question: And the activation [8]?
Answer: The activation was 1.06%.

Question: What about the activation [9] of the same compound?
Answer: Its activation is 6.25% (active).

Question: And the activation [4]?
Answer: Its activation is 17.6% (active).

Question: What about the activation [5] of the same compound?
Answer: Its activation is 0.8%.
